Assay outcomes from PubChem.
An excerpt weighted towards active compounds, which were near 1.4% of everything screened.
p-CIP stab down = p/CIP protein destabilization; Q05BA5; F442A p/CIP-EGFP cells, EGFP fluorescence, 16 h; decrease of EGFP signal, % at 10 µM; hit rate 0.01% among 290,000;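 active = EGFP signal decrease of at least 30% at 10 µM or well 3 SD below plate mean, unless failing retest; inactive = the rest, including hits failing retest or dose response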
HSV augment = HSV replication enhancement; HSV replication augmentation in cells, fold increase; maximum fold increase; hit rate 0.005% among 220,000; AID 1956; in the data active = maximum fold increase above about 1.5; inconclusive = no clear call, values can overlap the other calls; tested in PC3 cells
MIN6 prolif = induces beta-cell replication in MIN6 cells | MIN6 cells proliferation, ATPlite luminescence, 48 h; cells starved in 0.2% serum; 100% = growth in 10% serum | proliferation, % at 10 µM | hit rate 0.29% among 330,000;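 active = compounds whose signal lies at least 3.5 SD above the mean of all wells on their plate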
Cardio protect = protects H9c2 cardiomyocytes from peroxide injury. H2O2 injury protection, ATPLite, 2 h. protection from H2O2 cell death, % at 20 µM. hit rate 0.63% among 360,000;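 active = compounds giving at least 50% protection of heart cells from peroxide-induced death in the single-dose screen, raw or plate-pattern-corrected value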
Yeast superoxide = caloric restriction mimetics inhibiting age-related superoxide in yeast; S. cerevisiae aged cells, superoxide DHE fluorescence; active compounds read low; superoxide response (% of plate mean), % at 10 µM; hit rate 0.18% among 330,000;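 active = superoxide response under a set limit, about three screen SD below normal, cut at about 65% in these data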;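 also: yeast aged for seven days with compound at 30 °C before DHE staining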
V-ATPase pHluor = regulators of yeast V-ATPase proton transport; S. cerevisiae, pHLuorin cytosolic pH fluorescence; response, % at 10 µM; hit rate 0.37% among 350,000; in the data active = response mostly above about 7.3%, no sharp cut-off; inactive = mostly below about 5.4%; also: actives read high
Of the large screens only hits and unclear results are named; the others gave an inactive call.

Cc1ccc(CN2CCCN(Cc3c(F)cccc3Cl)S2(=O)=O)cc1	none (no result: HSV augment)
CN(c1ccc(OCC(=O)Nc2cc(Cl)ccc2C(=O)O)cc1)S(=O)(=O)c1ccc(F)cc1	Yeast superoxide 59.2 (no result: p-CIP stab down, HSV augment)
Cc1cccc(NC(=O)c2nc[nH]c2C(=O)NCCCCCCNC(=O)c2[nH]cnc2C(=O)Nc2cccc(C)c2)c1	Cardio protect 95 (no result: p-CIP stab down, HSV augment)
CC(=O)c1cccc(NC(=O)CCC(=O)c2ccc(F)cc2)c1	none (no result: HSV augment, Yeast superoxide)
C[C@H](NC(=O)c1nc[nH]c1C(=O)NCC(=O)OCc1ccccc1)c1ccccc1	Cardio protect 83.8 (no result: HSV augment)
COc1cc(NC(=O)c2ccccc2Cl)ccc1NC(=O)c1cccs1	none
CCN(CC)c1ccc(C2C(C(=O)OC(C)C)C(=O)CC(C)(O)C2C(=O)OC(C)C)cc1 (configuration not stated)	Cardio protect 75
COc1ccc(/C=C2\C(=O)ON=C2c2ccccc2)cc1	none (no result: HSV augment)
O=C(Nc1cccc(NC(=O)c2ccc(-c3ccc(Br)cc3)o2)c1)c1ccccc1	none
Cc1cccc(C=Nc2ccc3c4c(cccc24)CC3)c1O	none
OC1CCCC1	none (no result: p-CIP stab down, HSV augment)
O=c1cc(CSc2nc3ccccc3c(=O)[nH]2)c2ccc(O)cc2o1	Cardio protect 94 (no result: MIN6 prolif, Yeast superoxide)
CN(CC1COc2ccccc2O1)C(=O)c1cccc(S(=O)(=O)N2CCCC2)c1 (configuration not stated)	none (no result: p-CIP stab down, HSV augment)
CCOc1cc(/C=C2\SC(=S)N(N3CCOCC3)C2=O)ccc1O	HSV augment inconclusive
CN1CCN(Cc2nc(N)nc(Nc3ccc4c(c3)OCCO4)n2)CC1	none
O=C(Nc1ccc(Cl)cc1)N1CCN(c2ccc3nnc(-c4ccc(F)cc4)n3n2)CC1	Cardio protect 53.1
Oc1c(Br)cc(Br)cc1/C=N/c1nccs1	Cardio protect 56.7 (no result: p-CIP stab down, HSV augment)
CSc1nc2ccc(NC(=O)c3nn(C(C)C)c(=O)c4ccccc34)cc2s1	MIN6 prolif 8.2
Cc1cc(C(=O)N/N=C/c2cccs2)n[nH]1	none
CCOC(=O)c1c(NC(=O)COC(=O)c2ccc(O)cc2)sc(C(=O)N(C)C)c1C	Cardio protect 63.4
COc1ccc2[nH]c(=O)c(CN(CC3CCCO3)S(=O)(=O)c3ccccc3F)cc2c1 (configuration not stated)	Cardio protect 52.7 (no result: HSV augment)
Cc1ccc2[nH]c(=O)c(CN(CCCN3CCOCC3)C(=O)Nc3ccc(Cl)cc3)cc2c1	Cardio protect 50.2
Cn1c(-c2ccc(Cl)cc2)cnc1N	Cardio protect 69.2
CC(C)(C)c1csc(NNC(=O)c2ccc(Br)cc2)n1	Cardio protect 55
CCc1ccc(C(=O)NNC(=O)CCc2nc3ccccc3c(=O)[nH]2)cc1	none (no result: p-CIP stab down, HSV augment)
CC(C)(C)OC(=O)N1CCC[C@H]1c1nnc(SCC(=O)Nc2ccc(Br)cc2)o1	Cardio protect 60.4
CC(COC(=O)c1ccccc1)(COC(=O)c1ccccc1)/[N+]([O-])=C/c1ccccc1	none
O=C(Nc1cccc(NC(=O)C2C3CC4OC(=O)C2C4C3)c1)c1ccccc1 (configuration not stated)	none
Cc1ccc(CNC(=O)CCNS(=O)(=O)c2ccc3c(c2)c(=O)n(C)c(=O)n3C)cc1	none
CCOC(=O)[C@H]1[C@H]2COc3ccc(Br)cc3[C@@H]2N2C(=O)c3cc(OC)c(OC)cc3NC(=O)[C@@]12C	Cardio protect 50.5 (no result: p-CIP stab down, HSV augment, Yeast superoxide)
O=C(CSc1nc2cc(Cl)ccc2s1)Nc1cccc(S(=O)(=O)N2CCOCC2)c1	none
Cc1ccc(CSCC(=O)NCc2cccs2)cc1	none
CC(C)C(C)(C#N)NC(=O)CSc1nnc(-c2ccccc2)o1 (configuration not stated)	none
Cc1ccccc1Nc1nc(N)nc(CSc2nnnn2-c2ccccc2)n1	V-ATPase pHluor 13.1
CCOC(=O)C1=C(CC)Nc2ccccc2N=C1NC(=O)c1oc2ccccc2c1C	none
Cc1ccc2cccc(S(=O)(=O)N3CCCc4ccccc43)c2n1	none
COc1ccccc1-c1cc(NC(C)=O)c2ncc(-c3cccc(C(C)=O)c3)n2c1	Cardio protect 52.3 (no result: p-CIP stab down, HSV augment, MIN6 prolif, Yeast superoxide, V-ATPase pHluor)
